Test results published in PubChem BioAssay (NCATS).
Inconclusive results are not listed. Activity calls are given as the source filed them. Calls follow the shape of the dose curve; as a rule, active = well fitted inhibition curve with a large enough effect; inconclusive = small, poorly fitted or top-dose-only effect; inactive = no such curve, though single readings can be large or run the other way.

system: Zika virus NS2B-NS3 protease (linked construct); assay: 384 well plate NINDS Rhodamine confirmatory qHTS for Zika virus inhibitors (AID 1347164); conditions: rhodamine-110 peptide substrate fluorescence; series mostly up to 100 µM; activity change, negative = inhibition: at the top concentration; also: nearly all actives have a fitted effect of over 65% in size; as to activity change, negative = inhibition: top concentration of the series differs between compounds
Description: Description: Assay Submitters (PI): Avindra Nath, Ph.D., National Institute of Neurological Disorders and Stroke (NINDS), Bethesda, MD Radhakrishnan Padmanabhan, Ph.D., Georgetown University (GU), Washington D.C. Zika Virus causes congenital defects, including microcephaly and is associated with Guillain-Barre syndrome, eningoencephalitis and myelitis in infected adult. […] Using a target-based approach, we hope to establish a screening paradigm to uncover novel, cell-active NS2B-NS3 protease (Zika Virus) specific inhibitors from NCATS' collection of small molecules using qHTS. […] Four assay panel was created to identify potential Zika Virus inhibitors. Namely, (1) GU unlinked NS2B-NS3 AMC tagged protease qHTS, (2) GU unlinked NS2B-NS3 Rhodamine tagged protease qHTS, (3) NINDS linked NS2B-NS3 AMC tagged protease qHTS, (4) NINDS linked NS2B-NS3 Rhodamine tagged protease qHTS. Active compounds are validated using a secondary assay in 384 well plate format. Early Translation Branch (ETB) National Center for Advancing Translational Sciences (NCATS), Rockville, MD National Institute of Health (NIH), Bethesda, Maryland
384-well NINDS Rhodamine Assay: The protease was diluted to 7.5 nM, 40.9 nM, or 82 nM in assay buffer and dispensed into a 96-well PCR plate (Applied Biosystems); 20 or 22 microL was transferred to a black 384-well assay plate (final protease concentration of 5 nM, 30 nM, or 60 nM, respectively). Compounds (3 microL, 1 microM - 10 mM, DMSO) were diluted and transferred to the assay plate (final concentrations ranged from 100 nM to 1 mM). Compounds were incubated with protease for ~15 minutes. The substrate, Rhodamine 110 (Ac-LKRR-Rd; Genscript), was dissolved in DMSO to a concentration of 6 mM and further diluted into assay buffer to a working concentration of 180 microM, then dispensed into a 384-well preparation plate (Eppendorf). A multichannel repeat pipettor was used to add 3 or 5 microL of substrate to the assay plate to give a final concentration of 10 microM. The plate was incubated in the dark at room temperature. After 25 minutes, the fluorescence intensity (excitation: 485 nm, emission: 538 nm) was measured and normalized to no-enzyme and no-inhibitor controls. Aprotinin39 (VWR) was used as an intraplate control.
Potency is read from the fitted curve at half-maximal effect.

Structure (SMILES)	Potency	activity change, negative = inhibition
CC(O)(C(=O)O)C1CCC2(C)C1CCC1(C)C2CCC2C3(C)CCC(O)C(C)(COC4OC(CO)C(O)C(O)C4O)C3CCC21C (centres undefined)	12.6 µM (active)	–
O=C(Nc1ccc(/C=C/c2ccc(NC(=O)c3cc(S(=O)(=O)O)c4cccnc4c3O)cc2S(=O)(=O)O)c(S(=O)(=O)O)c1)c1cc(S(=O)(=O)O)c2cccnc2c1O	15.8 µM (active)	–
O=C(O)c1cc(N(Cc2ccc(C3CCCCC3)cc2)C(=O)c2ccc(Oc3ccccc3)cc2)ccc1O	–	-296% (inactive)
CC(C)(C)Sc1c(CC(C)(C)C(=O)O)n(Cc2ccc(Cl)cc2)c2ccc(OCc3ccc4ccccc4n3)cc12	–	-308% (inactive)
O=S(=O)(Nc1cc(Cl)c(Oc2cnc3ccccc3c2)c(Cl)c1)c1ccc(Cl)cc1Cl	2.51 µM (active)	–
CC#C[C@@H](CC(=O)O)c1ccc(OCc2cccc(-c3ccc(C(F)(F)F)cc3)c2)cc1	5.62 µM (active)	–
O=C(Nc1ccc(-c2ccc(Cl)c(Cl)c2)cc1)C1=C(O)c2ccccc2S(=O)(=O)N1	44.7 µM (active)	–
N#Cc1ccc(N2N=C3c4ccc(C(=O)O)cc4CC[C@@H]3[C@@H]2C2CCCC2)cc1Cl	4.47 µM (active)	–
CC(C)C[C@H](C(=O)O)c1cc(-c2ccc(C(F)(F)F)cc2)cc(-c2ccc(C(F)(F)F)cc2)c1	–	-65.1% (inactive)
O=C(O)c1ccc(N2C(=O)/C(=C/c3ccc(-c4ccc([N+](=O)[O-])cc4)o3)C=C2c2ccccc2)cc1	–	-670% (inactive)
Cc1noc(-c2ccc(-c3ccc(CC(=O)O)cc3)cc2)c1NC(=O)O[C@H](C)c1ccccc1Cl	7.94 µM (active)	–
CCCCCc1ccc(/C=C/C(=O)Nc2cc(Cl)ccc2C(=O)O)cc1	22.4 µM (active)	–
COc1ccc(-c2ccccc2)cc1NS(=O)(=O)c1cc(Cl)cc(Cl)c1O	4.47 µM (active)	–
O=C(O)c1cccc(-c2ccc(-c3cn(C(=O)N4CCCCC4Cc4ccccc4)nn3)cc2)c1 (centres undefined)	–	-264% (inactive)
